Results on 1 sequence are retold here after article PMC7862700, “An all-to-all approach to the identification of sequence-specific readers for epigenetic DNA modifications on cytosine”.

Holding throughout (test): DAPPL (digital affinity profiling via proximity ligation, sequencing); 10 mM Tris-HCl pH 7.5, 50 mM NaCl, 1 mM DTT, 4% glycerol, room temperature, 30 min; GST-TFs on glutathione beads, 16-mer random dsDNA library, 0.1% formaldehyde crosslink after washing; high values mean tight binding
The target of assay [1] is T1, FEV (Homo sapiens, UniProt Q99581 1-238).
T1 sequence: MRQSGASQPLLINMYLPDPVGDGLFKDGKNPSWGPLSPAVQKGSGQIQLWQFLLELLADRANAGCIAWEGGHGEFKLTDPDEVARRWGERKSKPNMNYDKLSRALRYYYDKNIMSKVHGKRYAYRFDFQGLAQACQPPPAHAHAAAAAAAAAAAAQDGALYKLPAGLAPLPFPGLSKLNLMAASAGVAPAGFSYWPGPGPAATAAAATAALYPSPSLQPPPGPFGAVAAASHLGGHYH
The note with it: protein: recombinant; tags: N-terminal GST; dsDNA, one strand shown. An outline of the steps: (§1)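 Each value of binding signal is a hexamer's read frequency for a factor divided by the same hexamer's frequency in the tag-only sample. Barcoded, bead-captured GST fusions of human transcription factors made in yeast were pooled with that sample and incubated with 200 nmole of a random double-stranded 16-mer DNA library in Tris/NaCl/DTT/glycerol buffer at room temperature for 30 min. Washing, 0.1% formaldehyde crosslinking, proximity ligation, PCR and Illumina NextSeq500 sequencing followed.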

Assay [2] concerns the target ETV5 (Homo sapiens, UniProt P41161 1-510). The settings on record: protein: recombinant; tags: N-terminal GST; dsDNA, one strand shown. The method, boiled down: as §1
The target of assay [3] is HSF1 (Homo sapiens, UniProt Q00613 1-529). The note with it: protein: recombinant; tags: N-terminal GST; chain copies: 3; dsDNA, one strand shown. An outline of the steps:
as §1

The target of assay [4] is T2, SPIC (Homo sapiens, UniProt Q8N5J4 1-248).
T2 sequence: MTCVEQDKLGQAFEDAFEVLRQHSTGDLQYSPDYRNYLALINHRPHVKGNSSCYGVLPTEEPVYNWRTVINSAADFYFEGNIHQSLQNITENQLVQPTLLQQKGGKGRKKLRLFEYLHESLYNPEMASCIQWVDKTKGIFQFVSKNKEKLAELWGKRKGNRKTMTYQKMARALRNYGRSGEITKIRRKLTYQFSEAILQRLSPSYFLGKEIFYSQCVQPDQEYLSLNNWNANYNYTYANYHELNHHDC
The note with it: protein: recombinant; tags: N-terminal GST; dsDNA, one strand shown. An outline of the steps:
as §1

Assay [5] has as its target ELF4 (Homo sapiens, UniProt Q99607 1-663). The note with it: protein: recombinant; tags: N-terminal GST; dsDNA, one strand shown. An outline of the steps: as §1
Assay [6] deals with T3, ELK4 (Homo sapiens, UniProt P28324-2 1-405).
T3 sequence: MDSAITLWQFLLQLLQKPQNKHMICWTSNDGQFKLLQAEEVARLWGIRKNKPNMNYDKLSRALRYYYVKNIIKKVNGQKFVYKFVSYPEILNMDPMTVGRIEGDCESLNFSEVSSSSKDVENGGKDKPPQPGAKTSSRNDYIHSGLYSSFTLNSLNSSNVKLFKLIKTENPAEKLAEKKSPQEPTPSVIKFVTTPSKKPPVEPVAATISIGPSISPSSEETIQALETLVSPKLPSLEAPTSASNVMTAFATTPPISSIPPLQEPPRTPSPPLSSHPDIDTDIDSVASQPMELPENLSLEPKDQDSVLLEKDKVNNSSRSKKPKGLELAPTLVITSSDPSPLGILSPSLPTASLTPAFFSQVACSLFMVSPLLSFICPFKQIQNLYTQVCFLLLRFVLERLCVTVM
The note with it: protein: recombinant; tags: N-terminal GST; dsDNA, one strand shown. The method, boiled down: as §1

In assay [7] the target is T4, ETV2 (Homo sapiens, UniProt O00321 1-342).
T4 sequence: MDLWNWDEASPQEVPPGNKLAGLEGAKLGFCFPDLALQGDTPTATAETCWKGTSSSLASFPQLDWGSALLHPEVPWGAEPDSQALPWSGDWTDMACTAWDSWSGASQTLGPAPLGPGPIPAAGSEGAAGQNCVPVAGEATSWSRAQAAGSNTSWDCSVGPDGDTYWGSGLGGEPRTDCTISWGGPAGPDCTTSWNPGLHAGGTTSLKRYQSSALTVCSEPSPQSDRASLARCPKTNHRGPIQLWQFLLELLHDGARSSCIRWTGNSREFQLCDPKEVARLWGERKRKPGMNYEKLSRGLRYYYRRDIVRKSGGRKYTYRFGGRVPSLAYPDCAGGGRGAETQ
The settings on record: protein: recombinant; tags: N-terminal GST; dsDNA, one strand shown. The method, boiled down:
as §1

Assay [8] deals with T5, ELF3 (Homo sapiens, UniProt P78545 1-371).
T5 sequence: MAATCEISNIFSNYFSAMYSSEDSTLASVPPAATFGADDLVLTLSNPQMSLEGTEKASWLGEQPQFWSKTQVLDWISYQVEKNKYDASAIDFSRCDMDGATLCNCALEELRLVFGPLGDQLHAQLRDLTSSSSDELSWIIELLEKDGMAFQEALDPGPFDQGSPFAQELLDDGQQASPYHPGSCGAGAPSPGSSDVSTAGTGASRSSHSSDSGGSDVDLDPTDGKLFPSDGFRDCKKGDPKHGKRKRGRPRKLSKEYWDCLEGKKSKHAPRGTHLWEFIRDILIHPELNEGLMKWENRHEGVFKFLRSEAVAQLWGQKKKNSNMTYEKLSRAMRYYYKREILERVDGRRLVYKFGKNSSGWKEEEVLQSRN
The settings on record: protein: recombinant; tags: N-terminal GST; dsDNA, one strand shown. The method, boiled down:
as §1

Assay [9] has as its target CRX (Homo sapiens, UniProt O43186 1-299). The note with it: protein: recombinant; tags: N-terminal GST; dsDNA, one strand shown. The method, boiled down:
as §1

Assay [10] addresses ETV1 (Homo sapiens, UniProt P50549 1-477). The settings on record: protein: recombinant; tags: N-terminal GST; dsDNA, one strand shown. The method, boiled down:
as §1

Assay [11] addresses T6, ERF (Homo sapiens, UniProt P50548 1-548).
T6 sequence: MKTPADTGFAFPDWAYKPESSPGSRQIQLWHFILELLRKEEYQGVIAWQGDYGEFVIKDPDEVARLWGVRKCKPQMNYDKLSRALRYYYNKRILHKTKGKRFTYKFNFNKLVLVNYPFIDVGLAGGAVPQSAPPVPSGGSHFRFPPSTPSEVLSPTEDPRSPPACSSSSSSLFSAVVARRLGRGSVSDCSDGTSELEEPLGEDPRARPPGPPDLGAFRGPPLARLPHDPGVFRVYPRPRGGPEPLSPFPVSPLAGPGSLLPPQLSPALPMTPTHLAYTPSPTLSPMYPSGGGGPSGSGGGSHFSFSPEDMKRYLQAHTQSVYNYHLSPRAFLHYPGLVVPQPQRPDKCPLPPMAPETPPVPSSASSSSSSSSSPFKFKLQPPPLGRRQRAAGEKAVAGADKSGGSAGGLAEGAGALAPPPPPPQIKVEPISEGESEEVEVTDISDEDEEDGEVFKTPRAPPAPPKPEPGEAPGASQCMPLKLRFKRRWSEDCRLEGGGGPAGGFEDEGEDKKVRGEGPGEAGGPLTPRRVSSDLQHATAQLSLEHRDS
The note with it: protein: recombinant; tags: N-terminal GST; dsDNA, one strand shown. An outline of the steps:
as §1

For assay [12], the target named is T7, ETV3L (Homo sapiens, UniProt Q6ZN32 1-361).
T7 sequence: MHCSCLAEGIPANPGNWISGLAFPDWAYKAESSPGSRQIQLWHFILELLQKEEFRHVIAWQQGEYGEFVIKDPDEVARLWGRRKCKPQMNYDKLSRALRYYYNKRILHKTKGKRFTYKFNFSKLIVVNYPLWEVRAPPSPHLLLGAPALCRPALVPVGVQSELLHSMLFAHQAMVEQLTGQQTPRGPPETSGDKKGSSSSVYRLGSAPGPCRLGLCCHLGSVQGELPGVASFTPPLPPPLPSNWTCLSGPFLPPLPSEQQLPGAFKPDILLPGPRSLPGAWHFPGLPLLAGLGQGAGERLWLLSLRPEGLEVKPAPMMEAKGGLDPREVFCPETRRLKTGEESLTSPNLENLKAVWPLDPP
The settings on record: protein: recombinant; tags: N-terminal GST; dsDNA, one strand shown. The method, boiled down:
as §1

The target of assay [13] is T8, ETS2 (Homo sapiens, UniProt P15036 1-469).
T8 sequence: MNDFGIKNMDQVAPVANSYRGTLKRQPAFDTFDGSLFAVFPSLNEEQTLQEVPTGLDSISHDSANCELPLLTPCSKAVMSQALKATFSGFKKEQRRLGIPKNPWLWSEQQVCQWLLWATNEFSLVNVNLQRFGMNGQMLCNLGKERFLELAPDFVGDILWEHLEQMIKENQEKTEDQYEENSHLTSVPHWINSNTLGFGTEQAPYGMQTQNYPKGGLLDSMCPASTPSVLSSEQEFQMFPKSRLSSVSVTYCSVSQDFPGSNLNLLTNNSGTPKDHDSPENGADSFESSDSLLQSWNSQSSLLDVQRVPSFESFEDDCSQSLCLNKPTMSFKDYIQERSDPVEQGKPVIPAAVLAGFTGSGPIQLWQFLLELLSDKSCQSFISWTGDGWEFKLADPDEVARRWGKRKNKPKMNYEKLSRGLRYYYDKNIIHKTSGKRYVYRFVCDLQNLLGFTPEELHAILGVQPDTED
The settings on record: protein: recombinant; tags: N-terminal GST; dsDNA, one strand shown. An outline of the steps: as §1

The target in assay [14] is T9, SPDEF (Homo sapiens, UniProt O95238 1-335).
T9 sequence: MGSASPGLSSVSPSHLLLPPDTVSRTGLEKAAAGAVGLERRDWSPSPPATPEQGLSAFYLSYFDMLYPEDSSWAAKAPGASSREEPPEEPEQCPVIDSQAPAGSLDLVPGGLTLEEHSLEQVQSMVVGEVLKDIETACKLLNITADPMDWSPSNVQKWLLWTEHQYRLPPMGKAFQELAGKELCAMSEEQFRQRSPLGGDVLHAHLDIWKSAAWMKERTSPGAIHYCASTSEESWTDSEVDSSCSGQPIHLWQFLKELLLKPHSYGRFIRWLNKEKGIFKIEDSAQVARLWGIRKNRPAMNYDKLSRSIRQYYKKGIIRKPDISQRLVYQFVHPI
The note with it: protein: recombinant; tags: N-terminal GST; dsDNA, one strand shown. An outline of the steps: as §1

In assay [15] the target is T10, ETV7 (Homo sapiens, UniProt Q9Y603 1-341).
T10 sequence: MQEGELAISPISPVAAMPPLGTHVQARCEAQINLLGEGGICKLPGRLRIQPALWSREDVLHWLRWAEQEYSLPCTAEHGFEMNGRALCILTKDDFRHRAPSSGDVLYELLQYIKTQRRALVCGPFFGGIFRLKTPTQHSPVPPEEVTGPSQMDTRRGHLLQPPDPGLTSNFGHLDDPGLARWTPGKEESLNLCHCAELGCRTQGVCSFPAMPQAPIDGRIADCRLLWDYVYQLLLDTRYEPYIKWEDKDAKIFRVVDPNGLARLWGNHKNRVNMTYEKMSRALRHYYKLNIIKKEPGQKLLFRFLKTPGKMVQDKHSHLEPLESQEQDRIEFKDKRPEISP
The settings on record: protein: recombinant; tags: N-terminal GST; dsDNA, one strand shown. The method, boiled down:
as §1

The target of assay [16] is T11, ELF5 (Homo sapiens, UniProt Q9UKW6-2 1-255).
T11 sequence: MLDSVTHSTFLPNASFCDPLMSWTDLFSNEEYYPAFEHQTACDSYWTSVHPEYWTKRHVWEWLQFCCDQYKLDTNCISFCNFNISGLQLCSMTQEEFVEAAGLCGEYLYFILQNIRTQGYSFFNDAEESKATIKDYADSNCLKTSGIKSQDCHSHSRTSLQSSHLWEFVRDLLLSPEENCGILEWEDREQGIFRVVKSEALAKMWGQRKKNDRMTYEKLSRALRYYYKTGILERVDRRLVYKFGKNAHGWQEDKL
The note with it: protein: recombinant; tags: N-terminal GST; dsDNA, one strand shown. The method, boiled down:
as §1

Assay [17] addresses T12, ETV3 (Homo sapiens, UniProt P41162-2 1-143).
T12 sequence: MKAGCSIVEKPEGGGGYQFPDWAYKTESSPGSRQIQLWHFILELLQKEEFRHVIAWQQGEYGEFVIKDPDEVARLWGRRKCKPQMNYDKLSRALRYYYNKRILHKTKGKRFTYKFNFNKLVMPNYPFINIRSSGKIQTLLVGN
The settings on record: protein: recombinant; tags: N-terminal GST; dsDNA, one strand shown. An outline of the steps:
as §1

In assay [18] the target is ETV6 (Homo sapiens, UniProt P41212 1-452). The settings on record: protein: recombinant; tags: N-terminal GST; dsDNA, one strand shown. An outline of the steps:
as §1

Chain of ETV5 (P41161 whole entry): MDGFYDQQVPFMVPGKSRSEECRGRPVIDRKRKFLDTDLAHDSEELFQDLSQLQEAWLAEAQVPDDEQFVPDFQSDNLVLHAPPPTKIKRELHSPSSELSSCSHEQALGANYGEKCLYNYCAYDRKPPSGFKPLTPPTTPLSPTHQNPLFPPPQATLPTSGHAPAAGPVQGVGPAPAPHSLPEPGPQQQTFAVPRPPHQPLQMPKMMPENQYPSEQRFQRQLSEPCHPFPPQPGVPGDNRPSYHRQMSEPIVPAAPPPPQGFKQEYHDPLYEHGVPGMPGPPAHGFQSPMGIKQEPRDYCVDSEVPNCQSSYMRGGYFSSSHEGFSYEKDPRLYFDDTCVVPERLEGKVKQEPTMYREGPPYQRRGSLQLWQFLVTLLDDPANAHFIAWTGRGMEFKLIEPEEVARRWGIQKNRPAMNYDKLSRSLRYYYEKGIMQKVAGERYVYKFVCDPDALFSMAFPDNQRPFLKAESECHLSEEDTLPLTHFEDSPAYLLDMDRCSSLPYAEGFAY
Chain of HSF1 (Q00613 whole entry): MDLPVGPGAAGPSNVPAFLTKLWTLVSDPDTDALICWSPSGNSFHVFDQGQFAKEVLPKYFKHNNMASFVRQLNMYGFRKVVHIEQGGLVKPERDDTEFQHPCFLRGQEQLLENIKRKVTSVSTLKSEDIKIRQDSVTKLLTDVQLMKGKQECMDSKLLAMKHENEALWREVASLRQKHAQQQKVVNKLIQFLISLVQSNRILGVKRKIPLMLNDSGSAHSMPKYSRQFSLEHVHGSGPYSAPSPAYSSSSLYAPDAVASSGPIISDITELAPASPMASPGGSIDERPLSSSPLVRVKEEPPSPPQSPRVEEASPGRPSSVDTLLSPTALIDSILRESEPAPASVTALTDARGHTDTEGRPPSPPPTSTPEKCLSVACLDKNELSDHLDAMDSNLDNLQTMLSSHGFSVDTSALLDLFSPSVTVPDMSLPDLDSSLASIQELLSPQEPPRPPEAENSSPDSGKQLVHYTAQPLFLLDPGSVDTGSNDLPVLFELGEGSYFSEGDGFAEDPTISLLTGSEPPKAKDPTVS
Chain of ETV1 (P50549 whole entry): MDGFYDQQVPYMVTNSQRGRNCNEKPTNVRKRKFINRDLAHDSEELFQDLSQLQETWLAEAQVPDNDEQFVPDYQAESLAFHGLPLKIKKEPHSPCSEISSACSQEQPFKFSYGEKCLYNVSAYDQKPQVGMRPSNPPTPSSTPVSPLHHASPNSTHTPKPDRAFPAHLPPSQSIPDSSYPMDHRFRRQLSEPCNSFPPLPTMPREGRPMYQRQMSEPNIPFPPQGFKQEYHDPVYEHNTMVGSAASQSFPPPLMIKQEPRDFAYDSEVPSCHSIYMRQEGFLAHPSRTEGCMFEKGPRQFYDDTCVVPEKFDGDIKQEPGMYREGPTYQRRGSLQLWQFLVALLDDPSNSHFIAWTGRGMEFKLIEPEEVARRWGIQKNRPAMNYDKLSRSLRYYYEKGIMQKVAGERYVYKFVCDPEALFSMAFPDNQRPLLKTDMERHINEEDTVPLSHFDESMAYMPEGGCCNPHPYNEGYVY
Chain of CRX (O43186 whole entry): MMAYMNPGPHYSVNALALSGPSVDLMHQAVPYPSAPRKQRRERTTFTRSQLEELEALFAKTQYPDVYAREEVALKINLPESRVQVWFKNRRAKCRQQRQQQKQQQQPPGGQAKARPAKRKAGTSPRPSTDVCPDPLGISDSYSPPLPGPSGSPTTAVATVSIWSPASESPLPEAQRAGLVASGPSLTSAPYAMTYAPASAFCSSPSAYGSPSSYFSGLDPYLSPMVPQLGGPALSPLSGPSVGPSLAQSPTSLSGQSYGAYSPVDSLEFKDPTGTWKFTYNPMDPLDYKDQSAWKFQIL
Chain of ELF4 (Q99607 whole entry): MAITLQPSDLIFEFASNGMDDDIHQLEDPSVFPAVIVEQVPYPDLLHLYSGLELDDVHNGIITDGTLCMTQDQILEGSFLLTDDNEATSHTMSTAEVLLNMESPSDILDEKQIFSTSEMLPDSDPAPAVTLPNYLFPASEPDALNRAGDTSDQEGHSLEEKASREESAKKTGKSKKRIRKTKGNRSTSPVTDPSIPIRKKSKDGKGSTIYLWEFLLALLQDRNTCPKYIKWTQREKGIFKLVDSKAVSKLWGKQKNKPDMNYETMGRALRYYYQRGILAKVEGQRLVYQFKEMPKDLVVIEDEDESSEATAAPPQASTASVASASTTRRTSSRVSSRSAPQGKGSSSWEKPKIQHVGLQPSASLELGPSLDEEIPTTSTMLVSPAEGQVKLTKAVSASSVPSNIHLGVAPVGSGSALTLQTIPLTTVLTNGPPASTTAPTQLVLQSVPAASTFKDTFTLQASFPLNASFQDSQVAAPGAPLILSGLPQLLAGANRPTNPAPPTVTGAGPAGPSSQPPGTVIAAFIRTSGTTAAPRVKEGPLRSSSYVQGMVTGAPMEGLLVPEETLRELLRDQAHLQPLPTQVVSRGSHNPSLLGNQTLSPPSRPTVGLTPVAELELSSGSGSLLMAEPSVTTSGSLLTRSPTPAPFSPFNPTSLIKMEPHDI
Chain of ETV6 (P41212 whole entry): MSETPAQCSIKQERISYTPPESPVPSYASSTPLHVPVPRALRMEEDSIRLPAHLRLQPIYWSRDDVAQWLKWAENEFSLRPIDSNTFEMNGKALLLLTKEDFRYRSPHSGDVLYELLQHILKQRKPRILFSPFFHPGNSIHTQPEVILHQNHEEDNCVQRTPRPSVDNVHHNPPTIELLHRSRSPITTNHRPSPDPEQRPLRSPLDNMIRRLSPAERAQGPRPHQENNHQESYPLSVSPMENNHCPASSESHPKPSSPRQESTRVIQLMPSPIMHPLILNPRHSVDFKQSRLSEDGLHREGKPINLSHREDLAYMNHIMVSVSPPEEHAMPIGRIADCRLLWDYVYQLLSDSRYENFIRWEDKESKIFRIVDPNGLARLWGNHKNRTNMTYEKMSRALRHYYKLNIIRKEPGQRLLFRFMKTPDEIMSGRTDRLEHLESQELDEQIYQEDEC

Regarding GACTCC, the binding signal in assay [1] is 1.32 fold enrichment (6-mer frequency, TF over GST control); in assay [2], 1.27 fold enrichment (6-mer frequency, TF over GST control); in [3], 1.05 fold enrichment (6-mer frequency, TF over GST control); in assay [4], 1.34 fold enrichment (6-mer frequency, TF over GST control); in assay [5], 1.43 fold enrichment (6-mer frequency, TF over GST control); in [6] it was 1.12 fold enrichment (6-mer frequency, TF over GST control). For the same sequence, the binding signal is 1.26 fold enrichment (6-mer frequency, TF over GST control) in assay [7]; 1.25 fold enrichment (6-mer frequency, TF over GST control) in assay [8]; 1.02 fold enrichment (6-mer frequency, TF over GST control) in assay [9]; 1.29 fold enrichment (6-mer frequency, TF over GST control) in assay [10]; 1.32 fold enrichment (6-mer frequency, TF over GST control) in assay [11]; 1.27 fold enrichment (6-mer frequency, TF over GST control) in assay [12]. The binding signal was 1.29 fold enrichment (6-mer frequency, TF over GST control) in assay [13]; 1.41 fold enrichment (6-mer frequency, TF over GST control) in assay [14]; 1.23 fold enrichment (6-mer frequency, TF over GST control) in assay [15]; 1.16 fold enrichment (6-mer frequency, TF over GST control) in assay [16]; 1.35 fold enrichment (6-mer frequency, TF over GST control) in [17]; 1.18 fold enrichment (6-mer frequency, TF over GST control) in [18].
